In PubChem BioAssay (NCI):
The panel holds about 83,000 compounds, 20% with a hit somewhere; the sample as a whole holds those more often.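 96-well plates, one dose, 48 hours. Percent growth reported; active if below 10.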 Values without a mark were called inactive. Calls of active or inactive are those of the source.

Assays:
Assay in all cases: NCI-60 one-dose screen, 48 h (100 = growth as untreated, 0 = no growth, -100 = all killed)
Conditions in all cases: 10 µM unless noted
DU-145 prostate = system: DU-145 prostate
K-562 leukemia = system: K-562 leukemia
MALME-3M melanoma = system: MALME-3M melanoma
MDA-MB-231 breast = system: MDA-MB-231 breast
RXF 393 renal = system: RXF 393 renal
SF-268 CNS = system: SF-268 CNS
SF-295 CNS = system: SF-295 CNS
SF-539 CNS = system: SF-539 CNS
UACC-257 melanoma = system: UACC-257 melanoma
M14 melanoma = system: M14 melanoma
HCT-15 colon = system: HCT-15 colon
HT29 colon = system: HT29 colon
SNB-75 CNS = system: SNB-75 CNS
SNB-19 CNS = system: SNB-19 CNS
U251 CNS = system: U251 CNS
PC-3 prostate = system: PC-3 prostate
SK-MEL-5 melanoma = system: SK-MEL-5 melanoma
UACC-62 melanoma = system: UACC-62 melanoma
LOX IMVI melanoma = system: LOX IMVI melanoma
SK-MEL-28 melanoma = system: SK-MEL-28 melanoma

| Compound | growth (DU-145 prostate) | growth (K-562 leukemia) | growth (MALME-3M melanoma) | growth (MDA-MB-231 breast) | growth (RXF 393 renal) | growth (SF-268 CNS) | growth (SF-295 CNS) | growth (SF-539 CNS) | growth (UACC-257 melanoma) | growth (M14 melanoma) | growth (HCT-15 colon) | growth (HT29 colon) | growth (SNB-75 CNS) | growth (SNB-19 CNS) | growth (U251 CNS) | growth (PC-3 prostate) | growth (SK-MEL-5 melanoma) | growth (UACC-62 melanoma) | growth (LOX IMVI melanoma) | growth (SK-MEL-28 melanoma) |
| --- | --- | --- | --- | --- | --- | --- | --- | --- | --- | --- | --- | --- | --- | --- | --- | --- | --- | --- | --- | --- |
| O=[N+]([O-])c1ccc(-c2cc(-c3ccc(Nc4nc(Nc5ccc(Cl)cc5)nc(Nc5ccc(Cl)cc5)n4)cc3)no2)cc1 | 87.7% | 65.6% | 96.3% | 73.5% | 71.7% | 96.1% | 563% | 95.4% | 105% | 102% | 89.9% | 16.5% | 16.9% | 98.2% | 91.9% | 74.1% | 79.5% | 95.7% | 84.4% | 40.5% |
| Cc1nn(-c2ccccc2)c2nc3c(c(-c4ccc(Cl)cc4)c12)CNC1(CCSCC1)N3 | 110% | 93.1% | 96.5% | 96.9% | 88.8% | 101% | 103% | 110% | 107% | 94.1% | 101% | 101% | 78.6% | 106% | 95.8% | 87% | 99.1% | 102% | 97.7% | 104% |
| N#Cc1c(-c2cccc(Cl)c2)cc(-c2cccc(F)c2)[nH]c1=O | 98.6% | 85.5% | 99.9% | 89.9% | 88.7% | 95.6% | 91.2% | 94.3% | 102% | 101% | 90.2% | 107% | 85.8% | 91.1% | 86.7% | 85.3% | 89.4% | 76.8% | 89.6% | 97.9% |
| C(=N\Nc1ncc(-c2cc3cc4c(cc3o2)OCO4)s1)/c1ccco1 | 12.4% | 21.7% | 25% | 42.4% | 17.1% | 39.2% | 84.8% | 7% (active) | 80.1% | 52.5% | 18.4% | 36.9% | 51.2% | 53.9% | 37% | 33.6% | 87.4% | 88.8% | -48.8% (active) | 81% |
| COc1ccc2occ(C3=C(c4c[nH]c5ccccc45)C(=O)N(O)C3=O)c2c1 | 102% | 87.3% | 112% | 69% | 107% | 91.8% | 105% | 102% | 99% | 94.2% | 100% | 99.7% | 99.7% | 91.8% | 91.7% | 81.3% | 92.7% | 80.2% | 58.4% | 114% |
| CC(=O)N1N=C(c2ccc(Nc3nc(Nc4ccc(F)cc4)nc(Nc4ccc(F)cc4)n3)cc2)CC1c1cccc([N+](=O)[O-])c1 (stereo not given) | 106% | 76.7% | 91.3% | 84.6% | 81.4% | 103% | 482% | 92.9% | 115% | 94.1% | 91.7% | 48.5% | 21.8% | 92.5% | 86.7% | 70.9% | 78.8% | 92.6% | 87.9% | 74.4% |
| N#C/C(=C\c1ccc(-c2ccccc2F)o1)c1nc(-c2ccco2)cs1 | 101% | 82.8% | 96% | 85.8% | 109% | 101% | 98.6% | 98.1% | 99.7% | 94.8% | 62.1% | 95.5% | 60.7% | 95.2% | 101% | 78.4% | 84.7% | 83.9% | 93.7% | 104% |
| NC(=O)c1ccc[n+]([C@@H]2O[C@H](COP(=O)([O-])OP(=O)(O)OC[C@H]3O[C@@H](n4cnc5c(N)ncnc54)[C@H](O)[C@@H]3O)[C@@H](O)[C@H]2O)c1 | 105% | 109% | 115% | 98% | 125% | 104% | 108% | 90.3% | 108% | 104% | 97.3% | 106% | 104% | 110% | 99.5% | 114% | 112% | 119% | 92.9% | 103% |
| CC(=O)C(C)Cc1cc2c(cc1C)C(C)(C)CCC2(C)C (stereo not given) | 107% | 105% | 99% | 109% | 104% | 100% | 102% | 102% | 79.1% | 88.1% | 96.7% | 93.3% | 96.4% | 116% | 97.1% | 77.4% | 103% | 99.4% | 90.7% | 106% |
| O=C(CSc1nccc(Nc2ccc(S(=O)(=O)Nc3nccs3)cc2)n1)c1ccc(F)cc1 | 105% | 113% | 103% | 113% | 112% | 105% | 103% | 100% | 96.5% | 101% | 98.1% | 106% | 94% | 100% | 102% | 96.1% | 98.7% | 94.5% | 97.5% | 106% |
| CN(C)c1ccc(-c2cc(-c3ccc(Nc4nc(Nc5ccc(Cl)cc5)nc(Nc5ccc(Cl)cc5)n4)cc3)no2)cc1 | 47.7% | 24.8% | 54% | 35.6% | -42.1% (active) | 45% | -16.8% (active) | 46.1% | 65.7% | 61.6% | 39% | 33.9% | 19.6% | 65.7% | 27.4% | 6.65% (active) | 34.5% | 66.2% | 29% | 31.3% |
| O=C(NCCNc1cc(-c2cn(-c3ccccc3)nc2-c2cccc(O)c2)ccn1)Nc1ccccc1 | 92.8% | 35.4% | 92.3% | 57.1% | 89.5% | 81.3% | 75.8% | 89.5% | 58.7% | 72.2% | 62.7% | 27.3% | 66.2% | 82.4% | 56.4% | 45.7% | 63.9% | 70% | 82.5% | 103% |
| Cn1cc(-c2csc(-c3cccc(F)c3)n2)c2cccnc21 | -62.7% [100 µM] (active) | 2.45% [100 µM] (active) | -39.1% [100 µM] (active) | -50.1% [100 µM] (active) | -30.7% [100 µM] (active) | -40.5% [100 µM] (active) | -51.9% [100 µM] (active) | -74.9% [100 µM] (active) | -37.6% [100 µM] (active) | -77.2% [100 µM] (active) | -43.3% [100 µM] (active) | -71.7% [100 µM] (active) | -29.4% [100 µM] (active) | -62.8% [100 µM] (active) | -36.4% [100 µM] (active) | -42% [100 µM] (active) | -86.1% [100 µM] (active) | -67% [100 µM] (active) | -54.3% [100 µM] (active) | -57.8% [100 µM] (active) |
| O=[N+]([O-])c1ccc(Sc2cccc[n+]2[O-])c2nonc12 | 50% | -21.7% (active) | 100% | 90.4% | 54.5% | 58.9% | 89.9% | 93.6% | 91.5% | 71.3% | 73.1% | 78.2% | 80.7% | 88.3% | 2.22% (active) | 41.8% | 72.3% | 50.6% | 2.14% (active) | 23.8% |
| O=C(NCCc1ccc(O)c(O)c1)C12CC3CC(CC(C3)C1)C2 | 101% | 92.6% | 107% | 85.5% | 101% | 89.6% | 128% | 80.4% | 98.8% | 103% | 91.8% | 102% | 82% | 98.5% | 101% | 73.5% | 96% | 90.3% | 89.1% | 104% |
